{"source": "PubChem BioAssay AID743446", "about": "(Broad Institute, 2014)", "note": "Results with a measured potency or affinity are listed apart. Activity calls are given as the source filed them. No rule for the calls is given here.", "data": [{"assay": "viability loss in HEK293 cells – cell-based, plate reader, cherry-picked samples, cytotoxicity control, dose response (AID 743446)", "details": "stronger effect = lower value; at 26 µM unless noted", "values": [{"compound": "CO[C@H]1CN(C)C(=O)c2ccc(NC(=O)c3ccc(-c4ccccc4)cc3)cc2OC[C@@H](C)NC[C@@H]1C", "max activity": "20.6% [at 0.8 µM] (inactive)"}, {"compound": "COc1cccc(-c2ccc(C3[C@@H]4CN(C(=O)C5CC5)C[C@H]3N4)cc2)c1", "note": "(stereo partly drawn)", "max activity": "15.1% [at 3 µM] (inactive)"}, {"compound": "Cc1cc(C(=O)COC(=O)c2ccccc2O)c(C)n1CC1CCCO1", "note": "(stereo not drawn)", "max activity": "-7.06% [at 6 µM] (inactive)"}, {"compound": "CC(=O)c1ccc(Nc2nc(-c3sc(C)nc3C)cs2)cc1", "max activity": "-13.6% (inactive)"}, {"compound": "O=C(Nc1ccc(N2CCOCC2)c(S(=O)(=O)Nc2ccccc2Cl)c1)c1ccc(F)cc1", "max activity": "-18.2% [at 0.1 µM] (inactive)"}, {"compound": "C[C@@H]1CN([C@H](C)CO)C(=O)c2c(c3ccccc3n2C)-c2ccccc2CO[C@@H]1CN(C)S(=O)(=O)c1ccc(C(F)(F)F)cc1", "max activity": "-8.56% (inactive)"}, {"compound": "O=C(Nc1ccc(N2CCN(C(=O)c3ccc(Cl)cc3)CC2)cc1)c1cc2ccccc2o1", "max activity": "21.1% [at 0.05 µM] (inactive)"}, {"compound": "Cc1ccoc1C(=O)Nc1ccc2ccccc2c1", "max activity": "-16.8% [at 0.1 µM] (inactive)"}]}]}
